Experiment [1] can be described thus: qHTS assay to identify small molecule agonists of the sonic hedgehog signaling (Shh) pathway (AID 1259368; calls by dose curve;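 further: NIH/3T3-derived 3T3Gli1-Luc cells carrying a stable Gli1-driven firefly luciferase reporter; series mostly up to about 92 µM; nearly all actives have a fitted effect of over 15% in size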). The method, boiled down:
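NIH/3T3-derived 3T3Gli1-Luc cells with stably integrated Gli1-driven firefly luciferase, 2,000 cells/well, compounds added after 4 hr. Incubated 24 hr at 37C, 5% CO2; luminescence read after 30 min with luciferase reagent at room temperature.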
(qHTS replaces the single test concentration by a dilution series.)

Experiment [2] can be described thus: qHTS assay to identify small molecule antagonists of the sonic hedgehog signaling (Shh) pathway (AID 1259369; calls by dose curve; further: nearly all actives have a fitted effect of over 45% in size). The method, boiled down: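 NIH/3T3-derived Gli1-Luc reporter cells plated 4 h, dosed with compound, then stimulated with conditioned medium for 24 h at 37 C. Firefly luciferase luminescence read after 30 min with detection reagent at room temperature.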

Experiment [3] deals with Estrogen receptor beta (Homo sapiens) (UniProt Q92731). Kind of experiment: qHTS assay to identify small molecule agonists of the estrogen receptor beta (ER-beta) signaling pathway (AID 1259377; active means well fitted activation curve with a large enough effect in the signal ratio in the repeat runs, not every such curve was filed as active; the % refers to the signal ratio). In a few lines:
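In HEK293T cells bearing a UAS-beta-lactamase reporter under ER-beta control, DMSO-delivered compounds were incubated for 16 hr at 37C. Activity was detected as fluorescence 2 hours after LiveBLAzer B/G FRET substrate addition.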

Experiment [4] can be described thus: qHTS assay to identify small molecule agonists of the androgen receptor (AR) signaling pathway in the presence of an antagonist - cell viability counter screen (AID 1259379).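 Further: MDA-kb2 human breast cancer cells carrying an MMTV luciferase reporter; series mostly up to about 92 µM; nearly all actives have a fitted effect of over 25% in size.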 The method, boiled down:
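MDA-kb2 cells (MMTV-luciferase, AR/GR), 3,000/well, 5 h attachment, then 3.0 µM nilutamide (final) and compounds at 15 concentrations. Viability by CellTiter-Fluor fluorescence after 16 h at 37 °C, 0% CO2, in the reporter wells.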

Experiment [5] in a line: qHTS assay to identify small molecule agonists of the estrogen receptor beta (ER-beta) signaling pathway - cell viability counter screen (AID 1259380). Further: nearly all actives have a fitted effect of over 30% in size. The method, boiled down: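 ER-beta-UAS-bla HEK293T cells in medium with 2% charcoal-stripped FBS, pre-incubated 6 hr, then treated 16 hr at 37C. Cytotoxicity read in the same wells by CellTiter-Glo luminescence after 30 min at room temperature.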

Experiment [6] can be described thus: qHTS assay to identify small molecule antagonists of the estrogen receptor beta (ER-beta) signaling pathway - cell viability counter screen (AID 1259382).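 Further: HEK293T cells carrying ER-beta-UAS-bla reporter stimulated with estradiol; series mostly up to about 92 µM; nearly all actives have a fitted effect of over 55% in size.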 The method, boiled down:
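ER-beta-UAS-bla HEK293T cells in 2% charcoal-stripped FBS medium, treated with compound plus 1 nM 17-beta-estradiol for 16 h at 37C. Viability read by CellTiter-Glo luminescence after 30 min at room temperature in the same wells.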

For experiment [7], the target named is Estrogen receptor (Homo sapiens) (UniProt P03372). Kind of experiment: qHTS assay to identify small molecule agonists of the estrogen receptor alpha (ER-alpha) signaling pathway in the presence of an antagonist (AID 1259383; calls by dose curve; further: top concentration of the series differs between compounds; nearly all actives have a fitted effect of over 15% in size). In a few lines:
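VM7Luc4E2 cells express endogenous full-length ER-alpha with an ERE-luciferase reporter and were hormone-deprived for 5 days. Compounds at 15 concentrations were added with 10.0nM ICI-182,780 for 22hr at 37C. Luminescence was read with ONE-Glo.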

Experiment [8] in a line: qHTS assay to identify small molecule agonists or antagonists of the thyroid stimulating hormone receptor (TSHR) signaling pathway - wild type cell line counter screen (AID 1259384; calls by dose curve). The method, boiled down:
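Counter screen in untransfected Hek293: compounds (15-point titration, triplicate) plus phosphodiesterase inhibitor Ro20-1724 added after 18 h plating; 30 min RT. Intracellular cAMP via competitive d2/cryptate immunoassay, 1 h incubation.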

In experiment [9] the target is Thyrotropin receptor (Homo sapiens) (UniProt P16473). Kind of experiment: qHTS assay to identify small molecule antagonists of the thyroid stimulating hormone receptor (TSHR) signaling pathway (AID 1259385; calls by dose curve; further: nearly all actives have a fitted effect of over 20% in size). The method, boiled down:
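Antagonist mode: compound-treated TSHR-expressing HEK293 cells were stimulated with 1.5 ng/mL TSH (final) in presence of Ro20-1724 for 30 min at RT. HTRF cAMP detection after 1 h; each compound tested at 15 concentrations, triplicate.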

Experiment [10] can be described thus: qHTS assay to identify small molecule agonists of the estrogen receptor alpha (ER-alpha) signaling pathway in the presence of an antagonist - cell viability counter screen (AID 1259386).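 Further: cells exposed to compounds for 22 h at 37 °C before the viability read; nearly all actives have a fitted effect of over 30% in size.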 Further: potency means the concentration at half of the fitted maximal effect. The method, boiled down:
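Cell viability in VM7Luc4E2 cells (endogenous full-length ER-alpha) measured by CellTiter-Fluor fluorescence in the same wells as the luciferase screen. Cells pre-cultured 5 days in charcoal-stripped serum, then treated 22 h with compounds at 15 concentrations plus 10.0nM ICI-182,780.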

The target in experiment [11] is Progesterone receptor (Homo sapiens) (UniProt P06401). Kind of experiment: qHTS assay to identify small molecule agonists of the progesterone receptor (PR) signaling pathway (AID 1346784; calls by dose curve; further: nearly all actives have a fitted effect of over 30% in size). In a few lines:
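Using charcoal-stripped serum (2%) to limit endogenous steroids, PR-UAS-bla HEK 293T cells received compounds for 16 hr at 37C after 6 hr plating; beta-lactamase FRET fluorescence was recorded following 2 hr substrate loading at room temperature.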

The target is the same in experiment [12]. Description: qHTS assay to identify small molecule antagonists of the progesterone receptor (PR) signaling pathway (AID 1346795; active means well fitted inhibition curve with a large enough effect in the signal ratio in the repeat runs, not every such curve was filed as active; the % refers to the signal ratio). In a few lines: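 Inhibition of R5020-induced (1 nM final) beta-lactamase reporter signal in PR-UAS-bla HEK293T cells was scored by FRET fluorescence after overnight (16 hr) compound treatment.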
The nature of experiment [13]: qHTS assay to identify small molecule antagonists of the progesterone receptor (PR) signaling pathway - cell viability counter screen (AID 1346798). Further: series mostly up to about 92 µM; nearly all actives have a fitted effect of over 50% in size. In a few lines:
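ATP content as viability readout: CellTiter-Glo luminescence, 30 min room temperature, in PR-UAS-bla HEK293T cells after 16 hr compound/R5020 treatment at 37C and 5% CO2.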

A short description of experiment [14]: qHTS assay to identify small molecule agonists of the progesterone receptor (PR) signaling pathway - cell viability counter screen (AID 1346799; calls by dose curve; further: nearly all actives have a fitted effect of over 45% in size). The method, boiled down:
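Cytotoxicity in PR-bla HEK293T cells: 16 h compound, 37C; CellTiter-Glo added post-FRET read; luminescence after 30 min RT.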

The nature of experiment [15]: qHTS assay to identify small molecule antagonists of the TGF-beta/Smad signaling pathway - cell viability counter screen (AID 1346824). Further: nearly all actives have a fitted effect of over 50% in size. The method, boiled down:
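Cytotoxicity counter-screen run in the same wells as the beta-lactamase Smad reporter read: CellTiter-Glo luminescence after 30 min at room temperature. HEK 293T SBE-bla cells had 5 hr compound exposure at 37 C with TGF-beta1 (0.25 ng/mL stock).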

Experiment [16] can be described thus: qHTS assay to identify small molecule agonists of the TGF-beta/Smad signaling pathway - cell viability counter screen (AID 1346829). Further: top concentration of the series differs between compounds; nearly all actives have a fitted effect of over 45% in size. The method, boiled down: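 Cytotoxicity counter screen: CellTiter-Glo luminescence (30 min, room temperature) measured in the SBE-bla HEK 293T reporter wells after 5 hr compound treatment at 37 C and the 2 hr substrate step.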

Experiment [17] has as its target Thyrotropin-releasing hormone receptor (Homo sapiens) (UniProt P34981). Description: qHTS assay to identify small molecule antagonists of the thyrotropin-releasing hormone receptor (TRHR) signaling pathway (AID 1346877; active means well fitted inhibition curve with a large enough effect in the repeat runs, not every such curve was filed as active; further: series mostly up to about 51 µM). The method, boiled down: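 TRHR-expressing HEK293 cells loaded with calcium dye for 2 h at 37 C; compounds pre-incubated 5 min at room temperature before TRH challenge at 1 nM final. Intracellular calcium fluorescence read kinetically for 3 min; 15 concentrations in triplicate.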

The target in experiment [18] is Estrogen receptor beta (Homo sapiens) (UniProt Q92731). Description: qHTS assay to identify small molecule antagonists of the estrogen receptor beta (ER-beta) signaling pathway (AID 1259378; active means well fitted inhibition curve with a large enough effect in the signal ratio in the repeat runs, not every such curve was filed as active; the % refers to the signal ratio). In a few lines:
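Antagonist mode: compounds added to beta-lactamase reporter HEK293T ER-beta-UAS cells stimulated with E2 (1nM final), 16 hr at 37C. LiveBLAzer B/G FRET substrate, 2 hours room temperature, fluorescence read-out.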

A short description of experiment [19]: qHTS assay to identify small molecule agonists of the TGF-beta/Smad signaling pathway (AID 1346859; active means well fitted activation curve with a large enough effect in the signal ratio in the repeat runs, not every such curve was filed as active; the % refers to the signal ratio; further: series mostly up to about 77 µM). The method, boiled down:
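Stable Smad binding element-beta-lactamase HEK 293T cells; 5 hr compound exposure at 37 C under 5% CO2; 2 hr room-temperature substrate step; fluorescence excited at 405 nm, collected at 460 nm and 530 nm.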

Experiment [20] addresses Androgen receptor (Homo sapiens) (UniProt P10275). Description: qHTS assay to identify small molecule agonists of the androgen receptor (AR) signaling pathway in the presence of an antagonist (AID 1259381; calls by dose curve; further: nearly all actives have a fitted effect of over 15% in size). The method, boiled down: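 MDA-kb2 cells carrying MMTV-luciferase (AR/GR responsive), 3,000 cells/well, co-treated with 3.0 uM nilutamide final. Compounds at 15 concentrations, 16 hr at 37C without CO2. Luciferase luminescence read after 30 min with ONE-Glo.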

Each structure is given as a SMILES string. Results filed as inconclusive are left out. A structure can be active in one record and inactive in another. The source made the active and inactive calls. Unless noted, the call rests on the fitted dose curve; in most records, active means well fitted curve in the direction sought with a large enough effect in the repeat runs; inconclusive means weak or mixed curves; inactive means no such curve, though single readings can be large; an effect the other way counts as inactive or inconclusive.

Sequence of Progesterone receptor (Homo sapiens) (P06401 whole entry, looked up): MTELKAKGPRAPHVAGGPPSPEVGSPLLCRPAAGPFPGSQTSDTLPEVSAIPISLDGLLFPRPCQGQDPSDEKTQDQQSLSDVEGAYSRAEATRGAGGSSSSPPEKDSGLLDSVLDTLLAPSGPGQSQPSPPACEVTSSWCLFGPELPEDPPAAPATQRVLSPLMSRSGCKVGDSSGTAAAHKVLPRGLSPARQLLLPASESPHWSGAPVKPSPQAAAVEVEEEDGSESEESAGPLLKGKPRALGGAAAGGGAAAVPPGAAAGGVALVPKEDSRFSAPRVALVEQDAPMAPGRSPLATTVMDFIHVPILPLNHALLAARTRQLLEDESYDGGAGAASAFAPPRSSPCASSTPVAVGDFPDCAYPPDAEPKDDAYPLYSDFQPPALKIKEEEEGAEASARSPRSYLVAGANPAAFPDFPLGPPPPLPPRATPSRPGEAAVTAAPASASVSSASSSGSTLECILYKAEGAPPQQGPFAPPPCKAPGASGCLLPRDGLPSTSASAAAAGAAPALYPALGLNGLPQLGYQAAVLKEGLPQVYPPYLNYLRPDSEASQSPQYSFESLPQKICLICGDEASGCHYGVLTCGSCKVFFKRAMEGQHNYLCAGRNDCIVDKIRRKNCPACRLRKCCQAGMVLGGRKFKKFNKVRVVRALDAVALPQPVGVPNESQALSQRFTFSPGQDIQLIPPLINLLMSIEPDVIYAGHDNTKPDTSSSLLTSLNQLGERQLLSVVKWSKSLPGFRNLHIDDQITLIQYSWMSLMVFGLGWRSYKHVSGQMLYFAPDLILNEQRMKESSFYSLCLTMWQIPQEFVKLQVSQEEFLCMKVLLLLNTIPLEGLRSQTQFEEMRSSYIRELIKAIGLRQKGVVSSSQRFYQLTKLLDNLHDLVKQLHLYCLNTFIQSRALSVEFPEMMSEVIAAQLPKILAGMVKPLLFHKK
Sequence of Estrogen receptor beta (Homo sapiens) (Q92731 whole entry, looked up): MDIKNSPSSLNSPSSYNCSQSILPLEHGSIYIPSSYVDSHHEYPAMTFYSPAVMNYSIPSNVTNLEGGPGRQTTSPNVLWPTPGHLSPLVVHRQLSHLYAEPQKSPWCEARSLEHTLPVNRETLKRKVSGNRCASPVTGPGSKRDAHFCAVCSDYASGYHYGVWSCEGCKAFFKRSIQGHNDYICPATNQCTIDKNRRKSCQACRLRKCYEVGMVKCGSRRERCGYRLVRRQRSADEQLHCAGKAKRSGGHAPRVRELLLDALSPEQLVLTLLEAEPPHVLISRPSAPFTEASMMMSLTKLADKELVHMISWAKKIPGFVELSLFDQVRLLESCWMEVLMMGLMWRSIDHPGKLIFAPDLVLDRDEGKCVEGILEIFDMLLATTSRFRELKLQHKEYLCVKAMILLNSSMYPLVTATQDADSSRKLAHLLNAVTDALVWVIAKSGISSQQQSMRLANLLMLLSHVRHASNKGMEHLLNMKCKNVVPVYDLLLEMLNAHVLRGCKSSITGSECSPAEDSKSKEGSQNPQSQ
Sequence of Thyrotropin-releasing hormone receptor (Homo sapiens) (P34981 whole entry, looked up): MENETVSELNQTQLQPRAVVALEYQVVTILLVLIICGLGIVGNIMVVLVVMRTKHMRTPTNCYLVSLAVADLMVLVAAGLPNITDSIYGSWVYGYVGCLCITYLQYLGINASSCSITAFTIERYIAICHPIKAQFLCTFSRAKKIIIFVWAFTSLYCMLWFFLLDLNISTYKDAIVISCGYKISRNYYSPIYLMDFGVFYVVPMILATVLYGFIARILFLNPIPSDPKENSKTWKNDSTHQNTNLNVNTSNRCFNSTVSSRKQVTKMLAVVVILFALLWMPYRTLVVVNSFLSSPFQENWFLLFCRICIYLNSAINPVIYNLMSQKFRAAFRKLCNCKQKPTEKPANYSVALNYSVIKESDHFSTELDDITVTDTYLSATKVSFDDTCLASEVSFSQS
Sequence of Thyrotropin receptor (Homo sapiens) (P16473 whole entry, looked up): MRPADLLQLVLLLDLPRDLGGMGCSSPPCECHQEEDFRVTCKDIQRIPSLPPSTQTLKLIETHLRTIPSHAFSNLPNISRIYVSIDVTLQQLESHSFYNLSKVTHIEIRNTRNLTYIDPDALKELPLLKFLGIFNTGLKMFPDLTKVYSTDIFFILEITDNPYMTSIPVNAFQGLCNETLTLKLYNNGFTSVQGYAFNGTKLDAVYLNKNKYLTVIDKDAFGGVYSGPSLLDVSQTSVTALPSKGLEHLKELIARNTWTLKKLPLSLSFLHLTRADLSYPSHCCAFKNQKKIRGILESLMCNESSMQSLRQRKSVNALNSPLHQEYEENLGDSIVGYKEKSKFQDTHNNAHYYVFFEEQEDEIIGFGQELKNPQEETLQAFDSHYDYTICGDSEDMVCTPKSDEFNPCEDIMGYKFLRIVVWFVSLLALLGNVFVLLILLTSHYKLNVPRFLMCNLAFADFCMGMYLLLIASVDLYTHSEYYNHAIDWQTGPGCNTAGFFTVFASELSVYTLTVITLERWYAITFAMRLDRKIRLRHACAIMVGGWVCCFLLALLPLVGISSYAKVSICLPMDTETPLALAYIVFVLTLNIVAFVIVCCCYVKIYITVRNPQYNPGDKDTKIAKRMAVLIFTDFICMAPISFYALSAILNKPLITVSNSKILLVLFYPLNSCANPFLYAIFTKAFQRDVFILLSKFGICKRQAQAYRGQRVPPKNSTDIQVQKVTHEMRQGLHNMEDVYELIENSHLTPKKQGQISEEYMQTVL
Sequence of Androgen receptor (Homo sapiens) (P10275 whole entry, looked up): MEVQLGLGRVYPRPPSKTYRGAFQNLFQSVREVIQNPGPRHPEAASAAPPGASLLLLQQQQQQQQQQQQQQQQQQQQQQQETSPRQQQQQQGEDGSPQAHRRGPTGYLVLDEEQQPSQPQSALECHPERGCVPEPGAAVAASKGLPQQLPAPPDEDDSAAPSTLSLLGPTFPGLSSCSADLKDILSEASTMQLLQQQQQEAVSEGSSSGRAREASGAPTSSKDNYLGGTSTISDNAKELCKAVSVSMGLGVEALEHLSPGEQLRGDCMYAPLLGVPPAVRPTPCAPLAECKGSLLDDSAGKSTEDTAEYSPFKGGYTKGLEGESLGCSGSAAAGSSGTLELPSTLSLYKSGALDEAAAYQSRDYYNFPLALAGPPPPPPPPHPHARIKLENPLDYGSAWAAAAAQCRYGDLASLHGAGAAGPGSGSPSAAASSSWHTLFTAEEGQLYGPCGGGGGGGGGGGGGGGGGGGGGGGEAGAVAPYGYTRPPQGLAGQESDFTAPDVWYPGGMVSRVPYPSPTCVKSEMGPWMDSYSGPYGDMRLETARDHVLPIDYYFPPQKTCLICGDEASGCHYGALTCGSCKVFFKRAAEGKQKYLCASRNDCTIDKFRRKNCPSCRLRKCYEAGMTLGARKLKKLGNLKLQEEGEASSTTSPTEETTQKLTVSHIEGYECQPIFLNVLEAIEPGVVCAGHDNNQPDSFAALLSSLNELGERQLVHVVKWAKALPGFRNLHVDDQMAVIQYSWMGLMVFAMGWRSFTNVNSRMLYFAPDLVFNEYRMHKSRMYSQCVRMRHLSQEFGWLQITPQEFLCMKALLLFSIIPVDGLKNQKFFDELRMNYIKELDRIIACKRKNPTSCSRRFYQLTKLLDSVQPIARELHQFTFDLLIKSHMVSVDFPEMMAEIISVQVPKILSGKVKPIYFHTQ
Sequence of Estrogen receptor (Homo sapiens) (P03372 whole entry, looked up): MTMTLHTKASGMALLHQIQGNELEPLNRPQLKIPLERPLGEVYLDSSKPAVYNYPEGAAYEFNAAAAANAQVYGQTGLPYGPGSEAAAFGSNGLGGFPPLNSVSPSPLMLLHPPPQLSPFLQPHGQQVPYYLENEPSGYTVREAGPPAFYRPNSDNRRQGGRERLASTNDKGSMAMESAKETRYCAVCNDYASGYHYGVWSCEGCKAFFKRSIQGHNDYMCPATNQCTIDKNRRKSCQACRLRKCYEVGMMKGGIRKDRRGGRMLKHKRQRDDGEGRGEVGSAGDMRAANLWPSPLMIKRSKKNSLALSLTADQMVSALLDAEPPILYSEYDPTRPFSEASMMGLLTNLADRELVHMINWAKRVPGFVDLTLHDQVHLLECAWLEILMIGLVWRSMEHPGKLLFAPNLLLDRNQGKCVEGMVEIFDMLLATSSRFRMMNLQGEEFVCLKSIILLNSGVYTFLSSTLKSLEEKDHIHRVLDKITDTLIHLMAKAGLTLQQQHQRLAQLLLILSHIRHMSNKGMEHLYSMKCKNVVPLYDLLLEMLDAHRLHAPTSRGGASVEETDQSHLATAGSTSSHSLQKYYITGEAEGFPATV

Consider `CCCCC(CC)C(=O)Cl` (stereo not given), for which the outcome in experiment [1], in experiment [6], in [7], in [8], in experiment [9] and in [14] was inactive. In experiment [17], the molecule was called inactive. Moreover, the Potency entry in [2], in experiment [3], in experiment [4], in [5], in [10] and in experiment [11] was “inactive” in each case. The Potency entry in experiment [12], in experiment [13], in experiment [15] and in experiment [16] was “inactive” throughout.

In the case of `CC(=O)C1CCOC1=O` (stereo not given), the molecule was classed as inactive in experiment [1], in experiment [18], in experiment [6], in experiment [8], in [9] and in experiment [14]. In [19], the result was inactive. For the same molecule, the Potency entry in experiment [2], in experiment [3], in experiment [4], in experiment [5], in experiment [10] and in experiment [11] was “inactive” throughout. The Potency entry in experiment [12], in [15] and in experiment [16] was “inactive” each time.

As to `CN(C)CCC#N`, the molecule was called inactive in [1], in experiment [18], in experiment [6], in [14], in experiment [19] and in [17]. The Potency result in [2], in experiment [3], in experiment [4], in experiment [5], in experiment [10] and in experiment [11] was “inactive” in each case. Further, the Potency result in [12], in [13], in experiment [15] and in [16] was “inactive” throughout.

Turning to `Nc1ncc([N+](=O)[O-])s1`, the outcome in experiment [1], in [18], in [6], in experiment [7], in experiment [8] and in [9] was inactive. Further, the result in experiment [14] and in [19] was inactive. Further, the Potency entry in experiment [2], in experiment [3], in experiment [4], in [5], in [11] and in [12] was “inactive” throughout. Also, the Potency result in [15] and in [16] was “inactive” in each case. Also, the Potency in [10] is 54.9 µM (active) and inactive.

With `C=CC(=O)OCCCCCC(C)C`, the result in [1], in [18], in [20], in experiment [6], in experiment [8] and in experiment [9] was inactive. Moreover, the outcome in experiment [14], in experiment [19] and in [17] was inactive. Besides, the Potency entry in experiment [2], in experiment [3], in experiment [4], in experiment [5], in [10] and in [11] was “inactive” throughout. Moreover, the Potency entry in [12], in experiment [13], in experiment [15] and in experiment [16] was “inactive” throughout.

As to `COC(=O)Nc1cccc(OC(=O)Nc2cccc(C)c2)c1`, the call in [1], in experiment [18], in [6], in experiment [14] and in [19] was inactive. The Potency entry in [2], in experiment [3], in [4], in [5], in experiment [10] and in [11] was “inactive” throughout. The Potency entry in experiment [12], in experiment [15] and in [16] was “inactive” each time.

As for `COC(C)(C)CCCC(C)C/C=C/C(C)=C/C(=O)OC(C)C` (stereo not given), the result in experiment [1], in [18], in experiment [20], in [6], in experiment [8] and in [9] was inactive. The molecule was called inactive in experiment [14], in experiment [19] and in experiment [17]. Also, the Potency result in experiment [2], in [3], in [4], in [5], in experiment [10] and in [11] was “inactive” throughout. The Potency entry in experiment [12], in [13], in experiment [15] and in experiment [16] was “inactive” each time.

Take `Cc1cc(O)ccc1Cl`: the outcome in [1], in experiment [18], in [6], in experiment [8], in experiment [9] and in experiment [14] was inactive. In addition, the molecule was classed as inactive in experiment [17]. Further, the Potency entry in experiment [2], in [3], in experiment [4], in [5], in experiment [10] and in [11] was “inactive” in each case. For the same molecule, the Potency entry in experiment [12], in experiment [13], in experiment [15] and in experiment [16] was “inactive” each time.

(Values after PubChem BioAssay (Tox21).)
